Reference: the supplement of paper PMC10646978
± gives the standard deviation.

How the values were obtained:
Conditions in all cases: modulator concentration 10 µM
[1] = test system: RAW-Dual (murine macrophage reporter line); test: NF-kB reporter (SEAP) activity fold change vs agonist alone; higher = enhanced NF-kB activity
Procedure, shortened: (§1)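 RAW-Dual murine macrophage reporter cells were seeded at 50 000 per well in 384-well plates and pre-incubated 1 hour at 37 °C with compound pin-transferred to 10 μM final. After 1 hour, a PRR agonist was added and cells incubated overnight. Supernatant NF-κB (SEAP, QUANTI-Blue, 620 nm absorbance) and IRF (Lucia luciferase, QUANTI-Luc, luminescence) signals were divided by the mean agonist-only control on the same plate to give fold change. Two replicate plates were averaged, with errors by propagation.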

[2] = test system: RAW-Dual (murine macrophage reporter line); test: IRF reporter (Lucia luciferase) activity fold change vs agonist alone; higher = enhanced IRF activity
Procedure, shortened: as §1

[3] = test system: RAW-Dual (murine macrophage reporter line); test: viability score (confluency relative to resting cells, overnight) (fraction); higher = more viable, active = viable (0.7 or more)
Procedure, shortened: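 Compound was added at a final 10 μM to RAW-Dual macrophages in 384-well plates and left overnight. Confluency was imaged with IncuCyte, and two masks were generated in IncuCyte software over all imaged wells. Each viability score is confluency relative to resting cells, and a compound met the cutoff only when both masks were above 70% of resting cells.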

[4] = agonist: CpG ODN 1826 0.5 ug/mL

SMILES | NF-kB reporter [1, 4] | NF-kB reporter ([1]; agonist: LPS 0.1 ug/mL) | NF-kB reporter ([1]; agonist: MPLA […]) | IRF reporter ([2]; agonist: 3'3'-cGAMP 10 ug/mL) | IRF reporter ([2]; agonist: LPS 0.1 ug/mL) | IRF reporter ([2]; agonist: MPLA […]) | viability score [3]
C[C@@H]1CC[C@H]2[C@@H](C)C(=O)O[C@@H]3O[C@@]4(C)CC[C@@H]1[C@]32OO4 | 0.961 ± 0.086 | 0.916 ± 0.052 | 1.11 ± 0.11 | 1.04 ± 0.048 | 1.13 ± 0.065 | 1.17 ± 0.099 | 0.985 (active)
O=C(O)CC[N+](=O)[O-] | 0.87 ± 0.22 | 0.979 ± 0.066 | 0.974 ± 0.063 | 0.912 ± 0.086 | 0.96 ± 0.23 | 0.933 ± 0.12 | 1 (active)
CN1C2CCC1CC(OC(=O)[C@H](CO)c1ccccc1)C2 (some centres undefined) | 1.05 ± 0.096 | 0.961 ± 0.051 | 0.984 ± 0.031 | 0.955 ± 0.069 | 0.968 ± 0.088 | 0.858 ± 0.14 | 0.997 (active)
Nc1ccncc1 | 1 ± 0.24 | 1.03 ± 0.078 | 0.879 ± 0.056 | 0.514 ± 0.022 | 0.929 ± 0.11 | 0.976 ± 0.25 | 0.858 (active)
CC(C)=CCOc1c2occc2cc2ccc(=O)oc12 | 1.13 ± 0.27 | 0.823 ± 0.064 | 0.957 ± 0.088 | 1.09 ± 0.047 | 1.47 ± 0.17 | 1.58 ± 0.21 | 0.95 (active)
CC[C@@]1(O)C(=O)OCc2c1cc1n(c2=O)Cc2cc3ccccc3nc2-1 [Prestw-200] | 1.33 ± 0.23 | 1.75 ± 0.17 | 2.95 ± 0.72 | 3.06 ± 0.081 | 2.05 ± 0.42 | 2.66 ± 0.37 | 0.768 (active)
CCC1(c2ccccc2)C(=O)N(Cc2ccccc2)C(=O)N(Cc2ccccc2)C1=O | 0.516 ± 0.03 | 1.08 ± 0.1 | 0.967 ± 0.056 | 1.17 ± 0.093 | 1.25 ± 0.14 | 1.18 ± 0.11 | 1.01 (active)
COc1cc([C@@H]2c3cc4c(cc3[C@H](O)[C@H]3COC(=O)[C@H]23)OCO4)cc(OC)c1OC [Prestw-782] | 2.45 ± 0.14 | 1.61 ± 0.098 | 2.69 ± 0.16 | 0.0908 ± 0.0036 | 1.48 ± 0.1 | 1.6 ± 0.31 | 0.721 (active)
COC(=O)c1ccc(N2C(=O)NC(=O)C(=Cc3ccc(OCc4ccccc4F)cc3)C2=O)cc1 | 1.06 ± 0.11 | 1.04 ± 0.057 | 0.88 ± 0.056 | 0.942 ± 0.043 | 1.25 ± 0.24 | 1.08 ± 0.25 | 1 (active)
Fc1ccc(CNCCc2c[nH]c3ccccc23)cc1 | 0.733 ± 0.32 | 1.08 ± 0.15 | 0.955 ± 0.075 | 0.751 ± 0.063 | 1.1 ± 0.12 | 1.29 ± 0.28 | 0.599 (inactive)
O=C(O)CCCc1ccc(N(CCCl)CCCl)cc1 | 1.03 ± 0.17 | 1.03 ± 0.084 | 1.11 ± 0.13 | 0.912 ± 0.027 | 1.29 ± 0.28 | 1.08 ± 0.12 | 0.994 (active)
COc1ccc(C(CN(C)C)C2(O)CCCCC2)cc1.Cl (centres undefined) | 1.07 ± 0.08 | 1.06 ± 0.1 | 0.971 ± 0.056 | 1.07 ± 0.22 | 0.867 ± 0.052 | 0.928 ± 0.081 | 1 (active)
CN1C(=O)NC(=O)C(=Cc2ccc([N+](=O)[O-])o2)C1=O | 0.875 ± 0.069 | 1.06 ± 0.083 | 1 ± 0.12 | 0.92 ± 0.066 | 1.24 ± 0.14 | 0.961 ± 0.061 | 1.02 (active)
CC(=O)OC1CCC2(C)C(=CCC3C4CCC(=O)C4(C)CCC32)C1 (centres undefined) | 0.92 ± 0.084 | 0.901 ± 0.076 | 0.863 ± 0.092 | 0.969 ± 0.031 | 1.08 ± 0.095 | 1.15 ± 0.13 | 1 (active)
COc1ccc(C(CN(C)C)C2(O)CCCCC2)cc1 (centres undefined) [Prestw-1170] | 0.741 ± 0.12 | 1.17 ± 0.14 | 0.956 ± 0.074 | 0.916 ± 0.031 | 1.11 ± 0.22 | 1.37 ± 0.23 | 0.981 (active)
Cc1cc(C(C#N)c2ccc(Cl)cc2)c(Cl)cc1NC(=O)c1cc(I)cc(I)c1O (centres undefined) | 0.812 ± 0.14 | 0.999 ± 0.15 | 0.834 ± 0.055 | 0.731 ± 0.058 | 1.3 ± 0.11 | 1.02 ± 0.085 | 0.389 (inactive)
COc1cc2c(c(OC)c1OC)-c1ccc(O)c(=O)cc1C(NC(C)=O)CC2 (centres undefined) | 2.16 ± 0.12 | 1.27 ± 0.084 | 1.52 ± 0.16 | 0.705 ± 0.024 | 1.26 ± 0.082 | 1.08 ± 0.19 | 0.754 (active)
Cc1ccccc1C(=O)Nc1cc(Cl)c([N+](=O)[O-])cc1Cl | 1.05 ± 0.061 | 0.897 ± 0.078 | 0.973 ± 0.029 | 0.997 ± 0.037 | 0.996 ± 0.11 | 0.988 ± 0.21 | 0.998 (active)
Cc1cccc(COc2ccc(C=C3C(=O)NC(=S)NC3=O)cc2)c1 | 0.855 ± 0.07 | 0.875 ± 0.047 | 1.14 ± 0.099 | 0.844 ± 0.056 | 0.992 ± 0.093 | 0.969 ± 0.12 | 0.981 (active)
N=C(N)NOCCC(N)C(=O)O (centres undefined) | 1.02 ± 0.076 | 1 ± 0.058 | 1.02 ± 0.03 | 0.979 ± 0.057 | 0.938 ± 0.12 | 0.931 ± 0.13 | 0.998 (active)
COc1ccc(CCNCc2ccc3ccccc3c2)cc1 | 0.853 ± 0.068 | 0.755 ± 0.051 | 1.65 ± 0.11 | 0.88 ± 0.06 | 0.98 ± 0.13 | 2.58 ± 0.29 | 0.123 (inactive)
CN1C2CCC1CC(OC(=O)C(CO)c1ccccc1)C2 (centres undefined) | 1.23 ± 0.29 | 1.19 ± 0.083 | 1.14 ± 0.098 | 0.91 ± 0.032 | 1.24 ± 0.15 | 1.15 ± 0.16 | 0.986 (active)
Cc1cccc2sc(NC(=O)c3cccn(Cc4ccc(Br)cc4)c3=O)nc12 | 1.06 ± 0.12 | 1.13 ± 0.096 | 1.02 ± 0.15 | 1.04 ± 0.052 | 1.32 ± 0.084 | 1.12 ± 0.085 | 1 (active)
CC12CCC3C(CCC4CC(=O)CCC43C)C1CCC2=O (centres undefined) | 1.29 ± 0.32 | 1.03 ± 0.058 | 0.933 ± 0.075 | 1.04 ± 0.044 | 1.23 ± 0.18 | 1.23 ± 0.17 | 0.997 (active)
Br.CN1C2CC(OC(=O)C(CO)c3ccccc3)CC1C1OC12 (centres undefined) | 1.32 ± 0.32 | 0.999 ± 0.051 | 1.01 ± 0.074 | 1 ± 0.034 | 1.19 ± 0.13 | 1.19 ± 0.13 | 0.985 (active)
CC(O)(CS(=O)(=O)c1ccc(F)cc1)C(=O)Nc1ccc(C#N)c(C(F)(F)F)c1 (centres undefined) | 1.38 ± 0.26 | 0.966 ± 0.081 | 0.952 ± 0.053 | 0.991 ± 0.067 | 1.05 ± 0.095 | 1.23 ± 0.17 | 0.987 (active)
COc1ccc(CNCCc2c[nH]c3ccccc23)cc1OC | 0.397 ± 0.056 | 0.947 ± 0.12 | 0.808 ± 0.077 | 0.763 ± 0.03 | 1.33 ± 0.26 | 1.34 ± 0.24 | 1.01 (active)
